Measured values reported in PubChem BioAssay AID1578 (Sanford-Burnham Center for Chemical Genomics, 2009).
The whole screen tested about 290,000 compounds, of which about 3,000 (1%) were called active. No stated cut-off is given here; in the data, active means inhibition mostly above about 36% (no sharp cut-off); inactive means mostly below about 34%. The entries come from a sample that favours actives as a whole.

Test: inhibition of NOD1-driven NF-kB reporter – cell-based, luminescence, uHTS, primary screen (AID 1578);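 further: HEK-293T reporter cells stimulated with the NOD1 agonist gamma-tri-DAP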
Conditions: NOD1-driven NF-kB luciferase reporter cells, at 4 µM, hits give high values

Row | SMILES | inhibition
1 | O=C1NN(c2ccccc2)C(=O)/C1=C/c1ccc(-c2ccc(C(=O)O)cc2)o1 | -32% (inactive)
2 | Cc1cccc(C(P(=O)(c2ccccc2)c2ccccc2)P(=O)(c2ccccc2)c2ccccc2)n1 | -2.9% (inactive)
3 | N=c1sccn1CC(=O)Nc1cccc(Oc2ccccc2)c1 | 16.7% (inactive)
4 | C/C(=N\NC(=O)c1nn(C)cc1Br)c1ccncc1 | -3.7% (inactive)
5 | Cc1cc(C2=NNC(=NCCc3ccccc3)SC2)c(C)n1CC1CCCO1 (centres undefined) | -23% (inactive)
6 | C=CCSc1nnc(N2C(=O)C(O)=C(C(=O)c3ccco3)C2c2ccccc2F)s1 (centres undefined) | -10.7% (inactive)
7 | Brc1ccc(N/N=C(/N=Nc2nn[nH]n2)c2ccccc2)cc1 | 63.8% (active)
8 | CCC(C)NC(=O)C(Cc1ccccc1)n1cccc1 (centres undefined) | -8% (inactive)
9 | Cc1cccc(NC(=S)N=Nc2c(O)[nH]c3ccccc23)c1 | -18.3% (inactive)
10 | Cc1cccc(-c2noc(-c3ccc4c(c3)OCO4)n2)c1 | -27.9% (inactive)
11 | CSc1nc2ccc(NC(=O)c3ccco3)cc2s1 | -41.5% (inactive)
12 | Cc1ccc(CNC(=O)CNS(=O)(=O)c2cccc3nsnc23)cc1 | -18.7% (inactive)
13 | Cc1cc(OCCCCCn2ccnc2)cc(C)c1Cl | 48% (active)
14 | COc1ccc(OCCn2c(NC(=O)c3ccco3)nc3ccccc32)cc1 | 9.1% (inactive)
15 | Clc1ccc(-n2nnc(-c3nccs3)n2)cc1Cl | 110% (active)
16 | CCCCOc1ccc(/C=C/C(=O)Nc2ccc([N+](=O)[O-])cc2C)cc1 | -22.5% (inactive)
17 | CC(NS(=O)(=O)c1ccc2[nH]c(=O)c(=O)[nH]c2c1)C(=O)O (centres undefined) | -25.3% (inactive)
18 | CN(C)S(=O)(=O)c1ccc(N2CCCC2)c(C(=O)Nc2ccccc2N2CCOCC2)c1 | -0.9% (inactive)
19 | N#C/C(=C/c1ccc(Sc2nc3ccccc3[nH]2)o1)c1cccc(F)c1 | 76.3% (active)
20 | Cc1n(Cc2ccccc2)c2ccccc2[n+]1Cc1ccccc1 | 19.4% (inactive)
21 | Cc1cccc(-n2ncc3c(N4CCCC4)ncnc32)c1 | -40.5% (inactive)
22 | CCc1cc(=O)oc2cc(OC(C)=O)cc(OC(C)=O)c12 | 41.8% (active)
23 | COC(=O)c1ccc(N/N=C/c2cc([N+](=O)[O-])cc(OC)c2O)cc1 | -49.6% (inactive)
24 | O=C(COC(=O)/C=C/C(=O)N1CCN(c2ccccc2)CC1)NC(c1ccccc1)c1ccccc1 | 76.2% (active)
25 | COc1ccnc(Oc2ccc(F)cc2)c1C(=O)N/C=N/OCc1ccc(F)cc1 | -24% (inactive)
26 | COc1cc(NC(=O)COc2ccc(-n3ccnc3)cc2)cc(OC)c1 | 39.3% (inactive)

Row | SMILES | inhibition
27 | CCCC(O)(CCC)C(=O)NN(C(=O)CCl)c1ccccc1 | -30.8% (inactive)
28 | CCNC(=O)COC(=O)c1cc(-c2ccccc2)nn1-c1ccccc1 | -16.6% (inactive)
29 | C=C(C)c1cccc(C(C)(C)NC(=O)Nc2cc(C)ccc2OC)c1 | -33% (inactive)
30 | Cc1ccc(S(=O)(=O)c2nc(S(C)(=O)=O)sc2N2CCCC2)cc1 | -19.8% (inactive)
31 | Cn1c(=O)c(C(=O)CN2CCc3ccccc32)c(N)n(Cc2ccccc2)c1=O | -8.9% (inactive)
32 | Cc1c(O)nc(SCC(=O)Nc2nccs2)n(-c2ccccc2F)c1=O | -42.1% (inactive)
33 | CC(=O)c1c(C(C)=O)c(C)n(-c2cccc([N+](=O)[O-])c2)c1C | -27.2% (inactive)
34 | COCCn1c(C)cc(C(=O)COC(=O)c2ccccc2Br)c1C | 67.9% (active)
35 | COc1ccc(/C=N/NC(=O)c2ccc(Br)cc2)c(OC)c1 | -40.4% (inactive)
36 | CCOC(=O)COc1c(Br)cc(C2NC(=O)NC(C)=C2C(C)=O)cc1OC (centres undefined) | -12.4% (inactive)
37 | Cc1cccc(-n2ncc3c2CCCC3NC(=O)C2CCOCC2)c1C (centres undefined) | 9.8% (inactive)
38 | CC(=O)C1=C(O)C(=O)N(CCc2ccccc2)C1c1ccccc1[N+](=O)[O-] (centres undefined) | -12% (inactive)
39 | CCOC(=O)c1ccc(N=c2ssnc2Cl)cc1 | -21.1% (inactive)
40 | COc1ccc(CNCCC(c2ccc(OC(C)C)cc2)c2ccccc2OC)cc1OC (centres undefined) | -0.9% (inactive)
41 | Brc1ccc(/C=N/Nc2ccc3ccccc3n2)cc1 | -39.3% (inactive)
42 | O=S(=O)(CCSc1nc2ccccc2s1)c1nc2ccccc2s1 | 99% (active)
43 | CC(Oc1ccccc1)C(=O)N=Nc1c(O)[nH]c2ccc(Br)cc12 (centres undefined) | -9.4% (inactive)
44 | C=CCN(CC=C)c1cnn(-c2nc3ccccc3[nH]2)c(=O)c1Cl | 11.7% (inactive)
45 | CCOC(=O)N1CCN(C(=O)C2CCC(=O)N2C(C)C)CC1 (centres undefined) | 3.6% (inactive)
46 | Cc1cc(C(=O)CSc2cccc[n+]2[O-])c(C)n1-c1ccc(OC(F)F)cc1 | 2.7% (inactive)
47 | COc1ccc(/C=C/C(=O)Nc2ccc3nc4n(c(=O)c3c2)CCCC4)cc1OC | -31.1% (inactive)
48 | Cc1ccc(NC(=O)CCc2nc3ccccc3s2)c(O)c1 | 43% (active)
49 | Cc1ccccc1SCC(=O)N/N=C/c1ccc(F)cc1 | 4.1% (inactive)
50 | O=C(Nc1ccon1)c1ccc(S(=O)(=O)N2CCOCC2)cc1 | -5.1% (inactive)
51 | O=C(Nc1cccc(Cl)c1)c1cc(N=Nc2ccc([N+](=O)[O-])cc2Cl)ccc1O | 95.3% (active)
52 | COCCNC(=O)C(c1ccc(C)o1)N(C(=O)C(=O)NC1CCCCC1)c1ccc(F)cc1 (centres undefined) | -37.3% (inactive)

Row | SMILES | inhibition
53 | N#CCC(=O)Nc1ccc(C(=O)OCC(=O)NCCCc2ccccc2)cc1 | 5.1% (inactive)
54 | O=C(COc1ccccc1)NNc1c2ccccc2nc2ccccc12 | 40.5% (inactive)
55 | Cc1cccc(-c2cc3c(nn2)-c2ccccc2C3=O)c1 | -99% (inactive)
56 | BrC(=C\c1ccccc1)/C=N/n1cnnc1 | 66.7% (active)
57 | CC(=O)CSc1nnc2c3ccccc3nc(C(C)(C)C)n12 | -19.2% (inactive)
58 | CCCc1nc(SCC(=O)N2CCN(c3ccccc3)CC2)c2c(=O)n(C)c(=O)n(C)c2n1 | 9% (inactive)
59 | COc1ccccc1/C=C/C(=O)c1ccccc1 | -6.9% (inactive)
60 | Cc1cccc(Nc2n[nH]c(C)c2[N+](=O)[O-])c1 | -36.2% (inactive)
61 | O=C(NCc1cn2ccccc2n1)c1ccc(Br)o1 | -10.7% (inactive)
62 | CC1=CC(=O)C(C(C)C)=C/C1=C(\c1cc(C(C)C)c(OP(=O)(O)O)cc1C)c1ccccc1C(=O)O | 69.3% (active)
63 | CCOC(=O)/C(=C\c1cccnc1)C(=O)c1cc(C(C)=O)c(Nc2ccccc2)s1 | 102% (active)
64 | Fc1c(F)c(F)c(N/N=C/c2c[nH]c3ccccc23)c(F)c1F | 87.4% (active)
65 | O=C(Cc1ccccc1)NCC(=O)N1CCN(c2ccccc2)CC1 | -14.1% (inactive)
66 | Cc1cc(NC(=O)CCC(=O)N(CC(=O)NC2CCCC2)c2cccc(F)c2)no1 | -29.1% (inactive)
67 | Cc1cc(C(=O)CCl)c(C)n1-c1cccc([N+](=O)[O-])c1 | 77.4% (active)
68 | COC(=O)C1=C(C)Nc2c(c(=O)n(C)c(=O)n2C)C1c1cccnc1 (centres undefined) | -10.6% (inactive)
69 | COc1ccc(/C=N\NC(=O)c2ccccc2F)cc1COc1ccc(F)cc1F | 31.2% (inactive)
70 | Cc1cc(C)c(S(=O)(=O)c2ccccc2)c(N2CCOCC2)n1 | -15.6% (inactive)
71 | Cc1ccc(N(C(=O)Cn2nnc(-c3ccc(C)o3)n2)C(C(=O)NC2CCCC2)c2ccncc2)cc1 (centres undefined) | -8.9% (inactive)
72 | Cc1c(/C=N/NC(=O)c2ccc(O)cc2)c2ccccn2c1C(=O)c1ccc(F)cc1 | 17.9% (inactive)
73 | Cc1ccccc1C(=O)Nc1cc(-c2cc(C(C)(C)C)oc2C)nn1C | -3.8% (inactive)
74 | COCCn1c(C)cc(C2=NNC(=Nc3ccc(Cl)cc3Cl)SC2)c1C | 13.9% (inactive)
75 | N#Cc1ccc(-n2c(-c3ccccc3)nnc2-c2ccccc2)cc1C#N | 42.1% (active)
76 | O=C(C1CCN(c2ccc(N3CCOCC3)nn2)CC1)N1CCN(c2ccc(F)cc2)CC1 | -18.2% (inactive)
77 | Nc1ncc(-c2ccccc2)c(-c2ccc(OCc3ccccc3)cc2O)n1 | 2.3% (inactive)
78 | O=C(COC(=O)CNS(=O)(=O)c1ccccc1)Nc1ccc(Cl)cn1 | -21% (inactive)

Row | SMILES | inhibition
79 | CN(Cc1ccccc1F)c1nc(-c2cccs2)nc2ccccc12 | 67.9% (active)
80 | CCN(CC)C(=O)c1sc(NC(=S)N2CCN(C(=O)C3CCCO3)CC2)c(C(=O)OC)c1C (centres undefined) | 2.3% (inactive)
81 | O=C(Cc1ccc(F)cc1)NCCc1cnc[nH]1 | -7.3% (inactive)
82 | O=C(c1cnn(C(=O)c2cccc(S(=O)(=O)N3CCOCC3)c2)c1)c1ccccc1O | 9.5% (inactive)
83 | CC(=O)Nc1ccc(-c2csc(-c3cccnc3)n2)cc1 | -31.8% (inactive)
84 | COc1ccc(CCNC(=O)c2ccccc2NC(=O)C2=C(C)OCCS2)c(OC)c1 | 51.1% (active)
85 | COc1ccc(OC)c(NS(=O)(=O)c2ccc(-c3coc(C)n3)cc2)c1 | 29.1% (inactive)
86 | CCOC(=O)/C(=C\c1cccc(O)c1)c1nc2sc(C)c(C)c2c(=O)[nH]1 | 105% (active)
87 | CCOc1ccc(/C=C2\SC(=S)NC2=O)cc1OC | -40.1% (inactive)
88 | COc1ccccc1COC(=O)Nc1c(C)nn(C)c1Cl | 10.8% (inactive)
89 | Cc1[nH]c(=S)[nH]c(=O)c1CCCO | -25.6% (inactive)
90 | O=C(CSc1nc2c(cnn2-c2ccc(F)cc2)c(=O)[nH]1)N1CCCc2ccccc21 | 4.3% (inactive)
91 | CCCNC(=O)c1n[nH]c(=O)c2ccccc12 | -12.4% (inactive)
92 | c1ccc(CCn2nnnc2C(c2cccs2)N2CCN(Cc3ccc4c(c3)OCO4)CC2)cc1 (centres undefined) | -12.4% (inactive)
93 | Cc1ccc(NC(=O)/C=C/c2cccc(C(F)(F)F)c2)cc1 | 15.4% (inactive)
94 | CCOC(=O)C1=C(C)N=C2c3ccccc3C(=O)C2C1c1ccc(Cl)cc1 (centres undefined) | 16.6% (inactive)
95 | COc1ccc(C(=O)/C(C#N)=N/Nc2ccccc2[N+](=O)[O-])cc1 | 42.9% (inactive)
96 | CN(c1cccc(Cl)c1)S(=O)(=O)c1cccc(C(=O)Nc2nc3ccccc3[nH]2)c1 | 53% (inactive)
97 | C=CCn1c(SCCOc2ccc(OC)cc2)nnc1C(C)NC(=O)Cc1ccc(OC)cc1 (centres undefined) | 74.9% (active)
98 | COc1ccc2[nH]c(=O)c(CN(CC3CCCO3)C(=S)Nc3ccc(C)cc3)cc2c1 (centres undefined) | -18.3% (inactive)
99 | CC(=O)c1ccc(NC(=O)C2CCCN(C(=O)c3ccc(Cl)cc3)C2)cc1 (centres undefined) | -22.6% (inactive)
100 | O=C(c1cc(-c2ccc(F)cc2)on1)N1CCCCCC1 | -53.7% (inactive)
101 | Cc1ccc2[nH]cc(C(=O)CCl)c2c1 | 107% (active)
102 | O=C(Nc1ccccc1)NN(C(=O)CCl)c1ccccc1 | 73.9% (active)
103 | CN(Cc1ccccc1)C(=O)c1cc(=O)[nH]c2ccccc12 | 6.3% (inactive)
104 | COc1cc2c(=O)n(CCC(=O)NCC3CCCO3)c(=O)n(CC(=O)Nc3ccc(C)c(C)c3)c2cc1OC (centres undefined) | -11.3% (inactive)
